Compounds without any hit were thinned out: in the full panel of roughly 83,000, 20% have a hit.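 Interpretation: 100, growth as untreated; towards 0, rising growth inhibition; 0, no net growth; 0 to -100, cell death. Compounds scoring below 10 were considered active.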 A number with no mark means an inactive call. Activity calls are given as the source filed them.
What was measured:
Assay in all cases: NCI-60 one-dose screen, 48 h (100 = growth as untreated, 0 = no growth, -100 = all killed)
SR leukemia = settings: 10 µM unless noted
RPMI-8226 leukemia = settings: 10 µM unless noted
OVCAR-5 ovarian = settings: 10 µM unless noted
OVCAR-4 ovarian = settings: 10 µM unless noted
SK-OV-3 ovarian = settings: 10 µM unless noted
IGROV1 ovarian = settings: 10 µM unless noted
OVCAR-3 ovarian = settings: 10 µM unless noted
HS 578T breast = settings: 10 µM
OVCAR-8 ovarian = settings: 10 µM unless noted
NCI/ADR-RES ovarian = settings: 10 µM unless noted

SMILES | growth (SR leukemia) | growth (RPMI-8226 leukemia) | growth (OVCAR-5 ovarian) | growth (OVCAR-4 ovarian) [%] | growth (SK-OV-3 ovarian) | growth (IGROV1 ovarian) | growth (OVCAR-3 ovarian) | growth (HS 578T breast) | growth (OVCAR-8 ovarian) | growth (NCI/ADR-RES ovarian)
COc1cc(C(=O)/C=C/c2cn(-c3ccccc3)nc2-c2cccc(Nc3ccnc4cc(Cl)ccc34)c2)cc(OC)c1OC | 3.48% (active) | 47.2% | 112% | 127 | 115% | 93.2% | 132% | 102% | – | –
COC1CC(N)C2OC(c3ccccc3)OCC2O1 (stereo unspecified) | 98% | 92.8% | 94.4% | 97.5 | 115% | 110% | 111% | 96.6% | – | –
CCOC(=O)c1ccc(NCCC(=O)O)cc1 | 103% | 115% | 110% | – | 113% | 112% | 138% | 104% | 104% | 113%
CC1=NN(c2cccc(S(N)(=O)=O)c2)C(=O)C1 | 107% | 271% | 89.9% | 99.4 | 91.3% | – | 96.3% | 86.6% | 107% | 95.2%
OC(c1cc2cc(Cl)ccc2c2cc(C(F)(F)F)ccc12)C1CCCCN1 (stereo unspecified) | -75.3% (active) | -48% (active) | -77.8% (active) | – | -0.379% (active) | -67.4% (active) | -94.8% (active) | -52.6% (active) | -74.6% (active) | -66.1% (active)
CNCc1cccc2c1OCCOCCOCCC(C)S(=O)(=O)c1ccc(cc1)-c1cnc(N)c(n1)C(=O)N2 (stereo unspecified) | -19.2% (active) | 54.8% | 115% | 75.5 | 23.2% | 28.2% | 25.7% | 0.126% (active) | – | 91.6%
N#Cc1ccc(NC(=O)Nc2nc3ccc(OC(F)(F)F)cc3s2)cc1 | -38.4% (active) | -9.16% (active) | 16% | – | 0.444% (active) | 13.2% | 28.9% | -0.817% (active) | 8.91% (active) | -13.8% (active)
CCN(CC)Cc1cc(Nc2ccnc3cc(Cl)ccc23)cc(-c2ccc(Cl)cc2)c1O | -22.7% (active) | 6% (active) | 54.2% | – | 48.1% | -6.07% (active) | -44.1% (active) | -33.5% (active) | 9.58% (active) | 19.9%
COc1cc(NCCCCC(C)N)c2nccc(C)c2c1 (stereo unspecified) | 98.7% | 75.2% | 81.6% | – | 93.3% | 71.3% | 73.5% | 80.2% | 97% | 100%
COc1ccc(Br)c2ccccc12 | 96% | 105% | 110% | 117 | 115% | – | 112% | 112% | 99.7% | 118%
CCN(CC)CCCNc1cccc2c(C)cc(OC)nc12 | 78.3% | 92.3% | 95.5% | – | 106% | 89.5% | 99.9% | 96.4% | 97.9% | 95.9%
O=C(O)C1[S][Sb]([CH](C(=O)O)[CH](C(=O)O)[Sb]2[S]C(C(=O)O)C(C(=O)O)[S]2)[S]C1C(=O)O (stereo unspecified) | 50.2% | 91.9% | 118% | – | 103% | 87.8% | 95.7% | 101% | 96.2% | 104%

From PubChem BioAssay (NCI)
